KB-V1 cytotox: kills drug-selected multidrug resistant KB-V1 cells | KB-V1 MDR cells viability, CellTiter-Glo, 72 h | Potency, µM (series often up to 46.1 µM), usual class: cytotoxic | 400,000 tested, 3.4% active | AID 1347076; note: % is set by controls: 0 for no effect and ±100 for the full control effect; nearly all actives have a fitted effect of over 60% in size
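Drug-selected KB-V1 cells, grown in DMEM lacking phenol red with 10% FBS, receive compound titrations; after three days at 37 degrees C, surviving cell ATP is quantified by CellTiter-Glo luminescence and responses normalized and curve-fitted.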
KB-3-1 tox: kills parental KB-3-1 adenocarcinoma cells | KB-3-1 viability, CellTiter-Glo ATP luminescence, 72 h | Potency, µM (top dose mostly 46.1 µM), usual class: cytotoxic | 400,000 tested, 1.4% active | AID 1347075; note: % is set by controls: 0 for no effect and ±100 for the full control effect; nearly all actives have a fitted effect of over 60% in size
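Cells are dispensed, compounds pinned in, plates held at 37 °C for 72 h, then CellTiter-Glo is added and luminescence read after 10 minutes. Cell line: parental KB-3-1 in phenol-red-free DMEM, 10% FBS.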
HepG2 tox: counter-screen for TGF-b inhibitors: cytotoxicity in HepG2 cells; HepG2 CAGA-GFP viability, ATP luminescence, 18 h; Potency, µM (series often up to 46.1 µM), for the others: at the highest dose activity change, negative = cytotoxicity, actives largely listed as cytotoxic; 410,000 tested, 0.76% active; AID 588856
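CellTiter-Glo luminescence gave cytotoxicity after 18 hours at 37 degrees C. The cells were HepG2 CAGA-GFP in 1% FBS DMEM, stimulated with 500 pg/mL TGF-beta after compound addition. %Activity was normalised to no-cell wells (complete cell-killing) and DMSO (no toxicity), and curves were fitted and classified.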
TGFb SMAD3 inh: TGF-b pathway inhibition; Potency, µM (highest dose often 46.1 µM), inactives show at the top dose activity, negative = inhibition, usual class: inhibitors; HepG2 CAGA-GFP TGF-b/SMAD3 reporter, GFP fluorescence, 18 h; TGF-beta stimulated, 500 pg/mL final; 410,000 tested, 1.2% active; note: % is set by controls: 0 for no effect and ±100 for the full control effect; nearly all actives have a fitted effect of over 65% in size
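HEPG2 CAGA-GFP, 1000 cells/well; 2 h settle, 37 C; cpd via pin tool; TGF-b 500 pg/mL final; 18 h, 37 C; GFP imaging ex488/em500-530; %Activity normalised to -TGF-b and +DMSO controls; CRC fit, curve class.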
HT1080 IDH1KD tx: toxicity to HT-1080 IDH1 knockdown cells (counter line). 360,000 tested, 2% active. HT-1080 IDH1 knockdown viability, ATP luminescence, 48 h. Potency, µM (titrated, usually from 46.1 µM), for the others: at the highest dose activity, negative = toxicity, most hits filed as cytotoxic;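 note: 0% = DMSO wells and -100% = cell-free medium wells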
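In this qHTS, HT-1080 cells depleted of IDH1 are exposed for 48 h at 37 °C to compound titrations. Toxicity is scored from CellTiter-Glo luminescence, with DMSO as full viability and medium alone as none.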
HT1080NT lethal: kills 2HG-producing HT-1080-NT fibrosarcoma cells; HT-1080-NT fibrosarcoma viability, CellTiter-Glo ATP luminescence, 48 h; 360,000 tested, 1.6% active; Potency, µM (series often up to 46.1 µM), without a hit: top-dose activity, negative = less viability, hits mostly cytotoxic; AID 686970;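 note: NT is the 2HG producing partner of a matched IDH1 knockdown line; 0% = DMSO-treated cells and -100% = media-only wells without cells; nearly all actives have a fitted effect of over 55% in size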
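750 cells/well, RPMI + 5% FBS; 2 h settle, compound pin-transfer, 48 h at 37 degrees C. CellTiter-Glo 10 min RT, luminescence. Normalized to DMSO and media-only wells.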
Active calls of the source: *; i = inactive; ? = inconclusive; nt = no result shown; ! = not confirmed by another sample. Compounds with a hit are over-represented: about 6.6% of the library has one in this group of screens. Calls come from the whole dose curve; as a rule, active = well fitted curve in the direction sought with a large enough effect; inconclusive = small, poorly fitted or top-dose-only effect, or another doubt; inactive = no such curve, though single readings can be large; an effect the other way counts as inactive or inconclusive. Potency is the fitted concentration of half-maximal effect.

SMILES	KB-V1 cytotox	KB-3-1 tox	HepG2 tox	TGFb SMAD3 inh	HT1080 IDH1KD tx	HT1080NT lethal
O=C1OCC/C1=C\NCCCN/C=C1\CCOC1=O	i	i	1.3%	-2.2%	-5.4%	-5.7%
COC(=O)c1c(NC(=O)Cc2coc3cc(C)ccc23)sc2c1CCCC2	i	i	-7.5%	18.5%	nt	nt
O=C(Nc1ccc(N2CCCCC2)cc1)c1ccc([N+](=O)[O-])o1	?	?	-67.9%	?	2.31µM*	4.61µM*
CCC(C)NCCCCOc1ccc(Cl)cc1C (centres undefined)	16.4µM*	i	-32.9%	-8.0%	?	?
CC1(c2ccccc2)NC(=O)N(CC(=O)Nc2ccc3c(c2)CCC3)C1=O (centres undefined)	?	i	-16.1%	-13.8%	-16.3%	-9.9%
COc1ccc(C(C)NC(=O)c2ccc([N+](=O)[O-])cc2)cc1OC (centres undefined)	20.6µM*	i	-3.5%	0.0%	1.5%	5.4%
COC(=O)c1scc(-c2ccc(C)cc2)c1S(=O)(=O)N1CCN(c2cccc(Cl)c2)CC1	i	i	-6.2%	-5.8%	nt	nt
CCC(C)C(=O)OC1CCC=C2C=CC(C)C(CCC3CC(O)CC(=O)O3)C21 (centres undefined)	18.4µM*	13µM*	-38.7%	-3.2%	?	11.6µM*
CCOc1ccc(NC2=CC(=O)C(=O)c3ccccc32)cc1	4.11µM*	6.51µM*	-103.1%	4.47µM*	?	?
CSc1nc(Cl)cc(Nc2ccc(O)cc2)n1	i	i	-8.4%	?	13µM*	16.4µM*
CCOc1ccccc1NC(=O)c1cc2c(=O)[nH]c3ccccc3c2s1	i	i	-5.8%	10.3%	nt	nt
Cc1cccc(NC(=O)c2ccc([N+](=O)[O-])o2)c1C	?	i	-40.2%	?	18.4µM*	23.1µM*
COc1cc(/C=C2/SC(=NCc3ccccc3)N(Cc3ccccc3)C2=O)ccc1O	?	i	-104.9%	?	?	?
CC1CC(C)CN(C(=O)c2ccc3c(=O)n(Cc4ccc5c(c4)OCO5)c(=S)[nH]c3c2)C1 (centres undefined)	14.6µM*	i	2.1%	-7.2%	-19.9%	-12.6%
Cc1c(C(=O)Nc2nccs2)oc2ccc(Br)cc12	8.2µM*	5.8µM*	-22.4%	-9.1%	-1.6%	-2.7%
CC1=C(C(=O)Nc2ccccc2)C(c2ccccc2C)n2nc(SCC(=O)c3ccc(C)cc3)nc2N1 (centres undefined)	i	i	5.1%	17.9%	nt	nt
Cc1ccccc1NC(=O)CN(c1ccc(Cl)cc1Cl)S(=O)(=O)c1ccccc1	i	i	-12.9%	?	nt	nt
CC1(C)C2CCC1(CS(=O)(=O)Nc1ccccc1)C(=O)C2 (centres undefined)	i	i	-9.3%	7.7%	-3.4%	-3.7%
COc1ccc(-n2c(-c3ccc(Br)cc3)c[n+]3c2CCCCC3)cc1	i	3.66µM*	-6.7%	-23.8%	?	-26.1%
O=C(Nc1ccccc1)c1cnc(-c2ccccc2)nc1-c1ccccc1	10.3µM*	i	-6.6%	?	?	?
CC(=O)NC1=NN(C(C)=O)C(C)(c2cccs2)S1 (centres undefined)	i	?	-31.1%	-15.6%	4.61µM*	2.91µM*
COc1cc2c(=O)c(S(=O)(=O)c3ccc(C)cc3)cn(Cc3cccc(C)c3)c2cc1OC	i	i	-14.1%	?	nt	nt
CCCn1c(SCC(=O)Nc2nc(-c3ccc(OC)cc3)cs2)nc2c1c(=O)n(C)c(=O)n2C	i	i	-1.6%	1.0%	-1.6%	-0.9%
Cc1ccc(N2C(=O)NC3(CCCCC3)C2=O)cc1	i	i	-17.5%	8.4%	5.8%	3.9%
CCCCC(NC(C)=O)c1nc2ccccc2n1CCC (centres undefined)	20.6µM*	i	-12.1%	0.7%	-3.5%	-2.7%
SMILES	KB-V1 cytotox	KB-3-1 tox	HepG2 tox	TGFb SMAD3 inh	HT1080 IDH1KD tx	HT1080NT lethal
C(=C\c1nccc2ccccc12)/c1ccc(N2CCOCC2)cc1	?	i	-21.1%	-14.4%	nt	nt
COc1ccc(OCCn2c(CCNC(=O)C3CCCCC3)nc3ccccc32)cc1	i	i	-21.0%	-2.1%	nt	nt
CCOc1ccc(C(=O)Nc2ccc(-c3nn[nH]n3)cc2)cc1[N+](=O)[O-]	?	i	nt	nt	nt	nt
CCCCCCOc1ccc(C2C(=O)N(C3CCCCC3)CC(=O)N2C2CCCCC2)cc1 (centres undefined)	nt	nt	-9.8%	-21.4%	nt	nt
O=C(CN1C(=O)NC2(CCCC2)C1=O)NC(c1ccccc1)c1ccccc1	i	?	-32.3%	31.4%	-9.8%	-2.8%
CCCC(=O)NC(c1ccc(Cl)cc1Cl)c1ccc2cccnc2c1O (centres undefined)	i	?	-17.5%	?	8.2µM*	?
CN1CCc2c(sc(NC(=O)c3ccco3)c2C(N)=O)C1	i	i	-21.4%	-6.2%	8.9%	11.2%
Cc1ccc(-c2cc3nn(-c4ccccc4)c(N)c3c(=O)o2)cc1	16.4µM*	20.6µM*	-15.2%	1.1%	-11.3%	?
Cc1[nH]n(-c2ccccc2)c(=O)c1/C=N/N1CCOCC1	i	i	-13.7%	1.8%	-16.7%	-7.2%
Fc1ccc(NC(=S)NCc2cccs2)cc1	18.4µM*	?	-11.2%	-4.4%	-1.9%	-4.6%
CCN=C1S/C(=C\c2ccc(O)c(OCC)c2)C(=O)N1CC	18.4µM*	i	-49.9%	-14.9%	-24.3%	-17.6%
O=C1NC(c2ccccc2)N=C2Oc3ccccc3C=C12 (centres undefined)	4.11µM*	1.3µM*	-14.1%	-25.7%	?	?
CCC(C)Sc1cccc(-c2nc3cnccn3c2NC2CCCCC2)c1 (centres undefined)	?	?	-105.7%	?	?	?
CCOC(=O)c1c(-c2ccccc2)nnn1-c1nc(OCC)nc(N2CCCCC2)n1	20.6µM*	?	-57.1%	0.0%	?	?
O=C(CN1CCN(Cc2ccccc2)CC1)Nc1cccc(C(F)(F)F)c1	16.4µM*	i	-24.9%	10.0%	?	-5.1%
Cc1ccn2c(=O)c(C(=O)NCCc3ccc(S(N)(=O)=O)cc3)c(O)nc2c1	i	i	-10.9%	-0.6%	nt	nt
COc1ccc2sc3cccc(NCCN(C)C)c3c(=O)c2c1	?	?	2.8%	?	16.4µM*	16.4µM*
O=C(N/N=C/c1cccc([N+](=O)[O-])c1)c1c[nH]c2ccccc12	i	i	-26.5%	-9.3%	-6.8%	-13.8%

Source: PubChem (National Center for Advancing Translational Sciences (NCATS))
